Assay [1] addresses Rho-associated protein kinase 1 (Homo sapiens) (UniProt Q13464). The note with it: at 1 µM.
Assay [2] has as its target Rho-associated protein kinase 2 (Homo sapiens) (UniProt O75116). The note with it: at 0.1 µM.
Assay [3] has the same target. The note with it: at 1 µM.
Assay [4] addresses Ribosomal protein S6 kinase alpha-1 (Homo sapiens) (UniProt Q15418). The note with it: at 0.1 µM.
Assay [5] shares this target. The note with it: at 1 µM.
The target in assay [6] is Ribosomal protein S6 kinase alpha-3 (Homo sapiens) (UniProt P51812). The note with it: at 0.1 µM.
Sequence of Ribosomal protein S6 kinase alpha-3 (Homo sapiens) (P51812 whole entry): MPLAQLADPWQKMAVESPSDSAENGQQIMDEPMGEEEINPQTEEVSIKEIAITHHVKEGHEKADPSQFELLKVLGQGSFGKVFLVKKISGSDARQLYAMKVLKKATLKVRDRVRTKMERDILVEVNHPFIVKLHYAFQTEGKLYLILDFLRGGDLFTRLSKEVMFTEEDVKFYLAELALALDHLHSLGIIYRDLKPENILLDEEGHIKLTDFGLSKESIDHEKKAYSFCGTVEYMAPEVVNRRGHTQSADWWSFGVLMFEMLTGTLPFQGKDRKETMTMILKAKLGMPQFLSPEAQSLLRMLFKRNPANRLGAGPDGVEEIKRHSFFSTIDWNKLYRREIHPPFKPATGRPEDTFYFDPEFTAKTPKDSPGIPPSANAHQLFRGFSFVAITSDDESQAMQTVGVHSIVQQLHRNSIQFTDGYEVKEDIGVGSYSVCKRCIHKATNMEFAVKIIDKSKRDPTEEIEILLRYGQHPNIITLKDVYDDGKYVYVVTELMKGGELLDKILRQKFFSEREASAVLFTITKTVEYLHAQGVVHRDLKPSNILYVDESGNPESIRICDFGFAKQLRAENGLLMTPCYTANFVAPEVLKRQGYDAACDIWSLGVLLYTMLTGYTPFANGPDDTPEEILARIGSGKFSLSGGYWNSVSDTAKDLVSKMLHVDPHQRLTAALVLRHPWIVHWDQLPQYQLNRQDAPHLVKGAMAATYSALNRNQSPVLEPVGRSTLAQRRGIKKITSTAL
For assay [7] the target is unchanged. The note with it: at 1 µM.
In assay [8] the target is Ribosomal protein S6 kinase alpha-2 (Homo sapiens) (UniProt Q15349). The note with it: at 0.1 µM.
For assay [9] the target is unchanged. The note with it: at 1 µM.
The target of assay [10] is Ribosomal protein S6 kinase alpha-6 (Homo sapiens) (UniProt Q9UK32). The note with it: at 0.1 µM.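 Further: reported value is the mean inhibition of RSK4, from the GSK PKIS kinase inhibitor screen.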
Sequence of Ribosomal protein S6 kinase alpha-6 (Homo sapiens) (Q9UK32 whole entry): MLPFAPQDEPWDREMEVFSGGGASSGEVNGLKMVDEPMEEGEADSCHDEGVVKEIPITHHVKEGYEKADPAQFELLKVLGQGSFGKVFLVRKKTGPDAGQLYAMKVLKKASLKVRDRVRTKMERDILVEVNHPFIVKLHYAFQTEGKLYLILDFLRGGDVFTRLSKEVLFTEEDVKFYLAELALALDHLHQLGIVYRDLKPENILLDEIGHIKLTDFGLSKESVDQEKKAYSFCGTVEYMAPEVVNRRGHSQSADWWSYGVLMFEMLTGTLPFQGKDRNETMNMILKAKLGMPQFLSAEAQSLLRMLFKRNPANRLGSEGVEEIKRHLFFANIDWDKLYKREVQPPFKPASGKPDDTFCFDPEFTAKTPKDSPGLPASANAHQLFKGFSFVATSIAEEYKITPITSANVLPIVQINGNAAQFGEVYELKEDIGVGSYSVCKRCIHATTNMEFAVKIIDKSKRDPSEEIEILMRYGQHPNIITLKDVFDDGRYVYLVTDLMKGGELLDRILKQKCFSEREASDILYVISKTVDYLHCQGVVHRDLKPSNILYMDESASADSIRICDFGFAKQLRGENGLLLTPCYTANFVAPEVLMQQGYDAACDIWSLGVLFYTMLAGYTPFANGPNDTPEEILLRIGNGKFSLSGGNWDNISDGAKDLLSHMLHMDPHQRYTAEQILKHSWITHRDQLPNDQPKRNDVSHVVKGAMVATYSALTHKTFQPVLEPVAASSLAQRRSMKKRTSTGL

Broadly, the inhibition is the change of the read-out against control, counted positive when it falls.

Sequence of Ribosomal protein S6 kinase alpha-1 (Homo sapiens) (Q15418 whole entry): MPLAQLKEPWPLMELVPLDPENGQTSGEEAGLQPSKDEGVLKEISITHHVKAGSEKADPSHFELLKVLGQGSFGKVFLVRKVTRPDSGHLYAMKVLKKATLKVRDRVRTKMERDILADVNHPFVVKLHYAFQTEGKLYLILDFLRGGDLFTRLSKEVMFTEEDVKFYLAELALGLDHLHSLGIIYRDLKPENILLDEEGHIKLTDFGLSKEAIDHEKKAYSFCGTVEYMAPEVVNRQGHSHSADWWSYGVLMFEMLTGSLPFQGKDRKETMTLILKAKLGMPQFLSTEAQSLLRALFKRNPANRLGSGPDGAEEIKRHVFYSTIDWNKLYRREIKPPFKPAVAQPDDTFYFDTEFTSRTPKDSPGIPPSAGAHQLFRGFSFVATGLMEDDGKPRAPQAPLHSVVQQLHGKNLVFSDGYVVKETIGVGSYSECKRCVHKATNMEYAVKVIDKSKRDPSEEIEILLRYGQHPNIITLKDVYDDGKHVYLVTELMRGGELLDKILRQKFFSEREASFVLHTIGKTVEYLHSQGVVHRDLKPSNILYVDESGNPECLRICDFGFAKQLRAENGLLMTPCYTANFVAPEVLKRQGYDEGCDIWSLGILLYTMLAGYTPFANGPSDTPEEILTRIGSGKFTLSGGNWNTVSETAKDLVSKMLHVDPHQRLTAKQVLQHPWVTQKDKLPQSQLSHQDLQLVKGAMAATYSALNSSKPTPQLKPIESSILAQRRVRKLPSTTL
Sequence of Rho-associated protein kinase 1 (Homo sapiens) (Q13464 2-1354 limits assumed): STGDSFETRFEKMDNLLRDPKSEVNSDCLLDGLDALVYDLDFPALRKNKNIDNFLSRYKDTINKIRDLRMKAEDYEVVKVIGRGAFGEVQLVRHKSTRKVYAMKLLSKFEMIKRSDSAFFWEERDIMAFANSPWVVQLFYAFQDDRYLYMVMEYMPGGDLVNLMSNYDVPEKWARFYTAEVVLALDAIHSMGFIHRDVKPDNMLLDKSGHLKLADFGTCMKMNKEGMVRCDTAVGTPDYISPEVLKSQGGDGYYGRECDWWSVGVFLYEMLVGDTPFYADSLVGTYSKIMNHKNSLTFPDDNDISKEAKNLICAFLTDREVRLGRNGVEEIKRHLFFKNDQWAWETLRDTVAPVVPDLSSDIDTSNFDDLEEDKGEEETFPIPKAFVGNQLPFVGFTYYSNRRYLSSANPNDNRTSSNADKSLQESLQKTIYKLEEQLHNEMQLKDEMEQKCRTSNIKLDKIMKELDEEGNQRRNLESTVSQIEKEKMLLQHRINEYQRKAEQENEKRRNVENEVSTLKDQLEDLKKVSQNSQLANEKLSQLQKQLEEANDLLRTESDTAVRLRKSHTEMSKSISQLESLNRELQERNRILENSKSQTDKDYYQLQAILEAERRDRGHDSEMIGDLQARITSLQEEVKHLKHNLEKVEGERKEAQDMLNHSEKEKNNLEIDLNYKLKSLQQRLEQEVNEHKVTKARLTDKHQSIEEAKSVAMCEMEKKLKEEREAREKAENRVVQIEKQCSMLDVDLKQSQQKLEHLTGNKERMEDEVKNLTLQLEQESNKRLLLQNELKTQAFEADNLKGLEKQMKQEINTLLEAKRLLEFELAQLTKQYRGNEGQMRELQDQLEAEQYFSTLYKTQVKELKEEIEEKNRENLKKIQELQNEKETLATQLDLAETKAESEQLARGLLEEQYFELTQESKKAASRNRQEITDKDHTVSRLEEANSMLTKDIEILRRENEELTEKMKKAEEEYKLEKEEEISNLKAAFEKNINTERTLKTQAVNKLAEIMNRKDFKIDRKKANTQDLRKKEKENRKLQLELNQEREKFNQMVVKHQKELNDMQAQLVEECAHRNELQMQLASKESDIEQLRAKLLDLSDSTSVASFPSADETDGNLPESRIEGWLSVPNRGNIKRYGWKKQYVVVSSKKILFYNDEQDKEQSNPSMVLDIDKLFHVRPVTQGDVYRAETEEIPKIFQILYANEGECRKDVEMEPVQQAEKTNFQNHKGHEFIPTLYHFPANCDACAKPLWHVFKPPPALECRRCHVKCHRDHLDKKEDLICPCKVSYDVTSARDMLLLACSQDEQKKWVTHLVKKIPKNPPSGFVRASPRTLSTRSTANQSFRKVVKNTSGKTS
Sequence of Rho-associated protein kinase 2 (Homo sapiens) (O75116 whole entry, looked up): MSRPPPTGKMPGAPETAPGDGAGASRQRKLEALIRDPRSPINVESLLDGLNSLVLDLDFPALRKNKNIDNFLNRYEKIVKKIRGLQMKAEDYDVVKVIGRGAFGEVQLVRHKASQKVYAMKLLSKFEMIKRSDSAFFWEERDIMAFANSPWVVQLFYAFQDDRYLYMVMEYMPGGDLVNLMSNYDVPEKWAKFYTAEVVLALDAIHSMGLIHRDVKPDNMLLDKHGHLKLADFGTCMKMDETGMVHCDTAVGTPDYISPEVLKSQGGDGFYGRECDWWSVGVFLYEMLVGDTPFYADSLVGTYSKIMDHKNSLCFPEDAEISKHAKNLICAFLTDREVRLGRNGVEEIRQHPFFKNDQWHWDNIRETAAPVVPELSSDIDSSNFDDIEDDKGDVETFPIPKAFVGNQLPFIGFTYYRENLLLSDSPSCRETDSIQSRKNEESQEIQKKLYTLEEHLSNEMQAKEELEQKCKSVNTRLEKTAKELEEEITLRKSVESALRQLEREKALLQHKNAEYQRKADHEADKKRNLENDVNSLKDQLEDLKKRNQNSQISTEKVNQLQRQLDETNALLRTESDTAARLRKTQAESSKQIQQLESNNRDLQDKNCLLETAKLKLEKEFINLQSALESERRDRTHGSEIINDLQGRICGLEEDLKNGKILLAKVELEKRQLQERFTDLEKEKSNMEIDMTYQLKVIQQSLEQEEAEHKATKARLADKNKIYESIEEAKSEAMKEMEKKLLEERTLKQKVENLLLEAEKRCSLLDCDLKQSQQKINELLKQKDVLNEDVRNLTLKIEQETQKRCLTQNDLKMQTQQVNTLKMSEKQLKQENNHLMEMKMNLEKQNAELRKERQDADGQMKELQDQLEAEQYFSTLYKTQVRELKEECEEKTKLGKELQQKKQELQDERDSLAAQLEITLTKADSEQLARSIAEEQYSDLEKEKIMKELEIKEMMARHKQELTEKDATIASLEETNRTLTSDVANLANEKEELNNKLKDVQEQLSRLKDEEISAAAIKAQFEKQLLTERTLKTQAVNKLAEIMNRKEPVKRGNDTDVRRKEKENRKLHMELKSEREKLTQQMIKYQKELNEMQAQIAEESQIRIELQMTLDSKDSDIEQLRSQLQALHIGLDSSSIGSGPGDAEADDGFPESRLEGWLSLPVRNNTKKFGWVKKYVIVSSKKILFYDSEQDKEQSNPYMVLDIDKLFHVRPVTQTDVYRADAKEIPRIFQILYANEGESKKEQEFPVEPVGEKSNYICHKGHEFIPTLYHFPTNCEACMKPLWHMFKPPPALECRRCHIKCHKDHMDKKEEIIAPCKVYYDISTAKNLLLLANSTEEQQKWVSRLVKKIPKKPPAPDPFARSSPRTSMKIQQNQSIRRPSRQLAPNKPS

Turning to `N#Cc1c(NC(=O)c2ccc(F)cc2)sc2c1CCCC2`, the inhibition in assay [1] was 1.82%; in assay [2] it was 0.42%; in assay [3], 2.62%; in assay [4], 1.41%; in [5], 2.35%; in [6], 0.9%. The inhibition was 2.51% in [7], -0.44% in [8], 1.7% in assay [9] and -0.96% in assay [10].

For `CCn1c(-c2nonc2N)nc2cnc(Oc3cccc(NC(=O)c4ccc(N(C)C)cc4)c3)cc21`, the inhibition in assay [1] amounted to 87.1%; in [2], 85.5%; in assay [3], 86%; in assay [4], 26.1%; in [5], 68.3%; in assay [6], 12.7%. The inhibition in assay [7] worked out at 52.8%; in assay [8], 17.4%; in assay [9], 63.6%; in assay [10], 2.31%.

Take `CCn1c(-c2nonc2N)nc2c(C#CC(C)(C)O)nc(OC[C@H](N)c3ccccc3)cc21`: the inhibition came to 24.7% in assay [1]; 9.12% in [2]; 51.3% in assay [3]; 3.36% in [4]; 12.8% in assay [5]; 1.74% in assay [6]. The inhibition in assay [7] stood at 14.5%; in [8], 3.19%; in assay [9], 10.7%; in assay [10], 1.53%.

Turning to `COc1ccc(-c2oc3ncnc(N)c3c2-c2ccc(NC(=O)Nc3cc(C(F)(F)F)ccc3F)cc2)cc1`, the inhibition in assay [1] amounted to 11.5%; in assay [2], 6.51%; in [3] it was 41.8%; in [4], 10.5%; in [5], 61.3%; in assay [6], 4.28%. Moreover, the inhibition in assay [7] was found to be 34.4%; in assay [8], 1.67%; in [9] it was 34.1%; in assay [10], 0.74%.

As for `COc1ccc2[nH]c3c4[nH]c5ccc(OC)cc5c4c4c(c3c2c1)C(=O)NC4=O`, the inhibition is 7.02% in [1]; 6.62% in [2]; 16.6% in assay [3]; 53.9% in assay [4]; 82% in assay [5]; 44.9% in assay [6]. The inhibition in [7] turned out to be 80.1%; in assay [8], 73.5%; in assay [9], 92.4%; in [10], 58.2%.

With `COc1cc2c(cc1Nc1nc(Nc3ccsc3C(N)=O)c3cc[nH]c3n1)N(C(=O)CN(C)C)CCC2(C)C`, the inhibition in assay [1] was found to be 66.5%; in assay [2], 29.2%; in [3] it was 72.1%; in assay [4], 23.2%; in [5], 66%; in assay [6], 17.2%. Besides, the inhibition in [7] worked out at 50.7%; in assay [8] it was 8.55%; in assay [9] it was 34.4%; in assay [10] it was 11.5%.

For the compound `Fc1ccc(-c2cc(-c3c[nH]nc3-c3ccccn3)ccn2)cc1`, the inhibition in assay [1] was 1.54%; in assay [2] it was 2.91%; in assay [3] it was 7.8%; in assay [4] it was 1.71%; in [5] it was 5.2%; in assay [6], 0.81%. For the same compound, the inhibition in [7] was 3.36%; in assay [8] it was 1.61%; in [9] it was 2.64%; in assay [10] it was -0.68%.

As for `CC(C)COC(=O)c1ccc2c(c1)/C(=C/Nc1ccc(S(N)(=O)=O)cc1)C(=O)N2`, the inhibition stood at 30.2% in [1]; 6.15% in assay [2]; 43.9% in assay [3]; 6.23% in assay [4]; 32.4% in assay [5]; 7.27% in [6]. Moreover, the inhibition stood at 36% in assay [7], 5.76% in assay [8], 35.5% in [9] and 4.96% in [10].

Consider `CC1=C(C(=O)Nc2cc(Cl)c3[nH]ncc3c2)C(c2ccc(C(F)(F)F)cc2)CC(=O)N1` (stereo not given), for which the inhibition turned out to be 84% in [1]; 72.3% in [2]; 85.8% in assay [3]; 27.8% in assay [4]; 68.7% in assay [5]; 22.3% in assay [6]. For the same compound, the inhibition in assay [7] stood at 65.5%; in assay [8], 13.1%; in assay [9] it was 53.4%; in [10] it was 7.7%.

In the case of `Cc1cccc(Nc2ncc(-c3ccccc3)o2)c1`, the inhibition in [1] came out at 4.38%; in assay [2] it was 2.08%; in assay [3], 3.95%; in assay [4], 2.35%; in assay [5] it was 2.99%; in [6] it was 0.91%. Besides, the inhibition came out at 3.43% in assay [7], 2.17% in assay [8], 2.67% in [9] and 1.32% in assay [10].

`CC(=O)NCc1cccc(C#Cc2cncnc2Nc2ccc(OCc3cccc(F)c3)c(Cl)c2)c1`: the inhibition in assay [1] turned out to be 2.63%; in assay [2], 3.83%; in [3] it was 3.71%; in [4] it was 0.02%; in assay [5] it was 0.7%; in assay [6], 0.76%. Also, the inhibition amounted to 1.97% in assay [7], 1.51% in assay [8], 1.36% in assay [9] and 0.19% in [10].

As for `CNC(=O)c1cncc(/C=C/c2ccccc2Cl)c1`, the inhibition came out at 1.5% in assay [1]; 3.13% in [2]; 6.36% in assay [3]; 0.85% in assay [4]; 2.91% in assay [5]; 1.15% in [6]. Also, the inhibition is 1.38% in assay [7], -0.36% in assay [8], -1.02% in [9] and 0.95% in [10].

As to `CCN1CCC(CC(=O)Nc2n[nH]c3nnc(-c4cccc(F)c4F)cc23)CC1`, the inhibition in [1] was 0.43%; in [2], 1.58%; in assay [3], 0.93%; in assay [4] it was 1.35%; in assay [5] it was 2.11%; in assay [6], 3.2%. The inhibition in [7] came to 3.53%; in assay [8] it was 1.12%; in assay [9], 1.83%; in assay [10], 1.84%.

For `COc1cc(N2CCN(C(C)C)CC2)ccc1Nc1nc(Nc2ccc(F)cc2C(N)=O)c2cc[nH]c2n1`, the inhibition in [1] was found to be 23.5%; in assay [2], 4.69%; in [3], 29.1%; in assay [4], 22%; in assay [5], 65.3%; in [6] it was 15%. For the same compound, the inhibition turned out to be 57% in [7], 8.2% in assay [8], 43.7% in assay [9] and 14.5% in assay [10].
